# Compound activity deposited in PubChem BioAssay by National Center for Advancing Translational Sciences (NCATS).
# HT1080 IDH1KD tx: kills HT-1080 cells with IDH1 knockdown; HT-1080 IDH1 knockdown viability, ATP luminescence, 48 h; Potency, µM (titrated, usually from 46.1 µM), inactives show at the highest dose activity, negative = toxicity, usual class: cytotoxic; actives 2% (n = 360,000); AID 686971;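 note: potency is the fitted concentration of half-maximal effect; 0% = DMSO wells and -100% = cell-free medium wells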
#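 Knockdown cells (IDH1KD HT-1080) received compounds 2 h after plating at 750 cells/well and were kept 48 h at 37 °C in 5% FBS RPMI. A CellTiter-Glo luminescence read gave % activity for curve fitting.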
# HT1080-NT tox: kills 2HG-producing HT-1080-NT fibrosarcoma cells; HT-1080-NT fibrosarcoma viability, CellTiter-Glo ATP luminescence, 48 h; Potency, µM (doses to about 46.1 µM), for the others: at the top dose activity, negative = less viability, most hits filed as cytotoxic; actives 1.6% (n = 360,000); AID 686970;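 note: NT is the 2HG producing partner of a matched IDH1 knockdown line; potency is the fitted concentration of half-maximal effect; 0% = DMSO-treated cells and -100% = media-only wells without cells; nearly all actives have a fitted effect of over 55% in size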
#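 Read-out is CellTiter-Glo luminescence after 10 minutes at room temperature, following 48 hours' compound treatment of HT-1080-NT cells (750 cells/well, RPMI, 5% FBS, 37 degrees C).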
# DT40 TDP1 CPT: growth inhibition of DT40 Tdp1-/-;hTDP1 cells with camptothecin (screen for TDP1 inhibitors); chicken DT40 Tdp1-/-;hTDP1 cells + 20 nM CPT, ATP luminescence, 48 h; Potency, µM (doses to about 46.2 µM), without a hit: at the top dose activity change, negative = growth inhibition, usual class: inhibitors; actives 12% (n = 420,000); AID 686979; note: potency is the fitted concentration of half-maximal effect; nearly all actives have a fitted effect of over 55% in size
#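 Cell growth measured by CellTiter-Glo luminescence after a minimum 48 h, 37 C compound exposure with 20 nM CPT in Tdp1-knockout DT40 cells stably expressing hTDP1, seeded 400/well; qHTS titration format.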
# IL-1B inflam inh: blocks inflammasome-driven IL-1 beta release; THP-1 LPS/ATP IL-1B secretion, AlphaLISA, 16 h; hits give low values; actives 4.7% (n = 360,000); AID 743279; activity change, % at 57.5 µM; in the data active = activity change below about -50%; inconclusive = mostly about -30% to -49%
#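 Secreted IL-1B measured by AlphaLISA bead assay after 16 h compound exposure of THP-1 cells; compounds (final up to 57.5 uM) added 1 h before LPS (250 ng/mL) and ATP (1.25 mM) stimulation; lower signal means less secretion.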
# uPA generation: inhibitors of cell surface uPA generation | cell surface uPA generation assay, qHTS | Potency, µM (titrated, usually from 38.3 µM), without a hit: at the top dose activity change, negative = inhibition, usual class: inhibitors | actives 0.31% (n = 330,000) | AID 540303; active = well fitted inhibition curve with a large enough effect; inconclusive = small, poorly fitted or top-dose-only effect; inactive = no such curve, though single readings can be large or run the other way; tested in mouse RAW 264.7 cells; note: potency is the fitted concentration of half-maximal effect; nearly all actives have a fitted effect of over 55% in size
# TDP1 cell noCPT: qHTS for Inhibitors of human tyrosyl-DNA phosphodiesterase 1 (TDP1): qHTS in cells in absence of CPT; DT40 Tdp1-/- hTDP1 cells, no CPT, ATP luminescence, 48 h; Potency, µM (top dose mostly 46.2 µM), for inactives: at the top dose activity change, negative = growth inhibition, hits mostly inhibitors; actives 15% (n = 420,000); AID 686978, 2013; note: potency is the fitted concentration of half-maximal effect; nearly all actives have a fitted effect of over 55% in size
#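 Stably hTDP1-transfected Tdp1-null chicken DT40 cells were treated with library compounds minus camptothecin and grown for at least 48 hr at 37 °C, after which cellular ATP was quantified by luminescence.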
# Starred values were filed as active, the others as inactive; ? = inconclusive; . = not tested or not shown. This is a sample that favours compounds with a hit; in the whole collection about 19% have one here. Unless noted, calls come from the whole dose curve; as a rule, active = well fitted curve in the direction sought with a large enough effect; inconclusive = small, poorly fitted or top-dose-only effect, or another doubt; inactive = no such curve, though single readings can be large; an effect the other way counts as inactive or inconclusive. Unless noted, % is set by controls: 0 for no effect and ±100 for the full control effect.
SMILES,HT1080 IDH1KD tx,HT1080-NT tox,DT40 TDP1 CPT,IL-1B inflam inh,uPA generation,TDP1 cell noCPT
Cc1ccc(S(=O)(=O)NCCC(=O)N2CCC(Cc3ccccc3)CC2)cc1,-9%,0%,15µM*,0,2%,21µM*
CCC(=O)Nc1cc(OC)c(NC(=O)c2ccccc2)cc1OC,16%,19%,-23%,-16,0%,-20%
Cn1cc(/C=C(\C#N)C(=O)Nc2ccccc2O)c2ccccc21,-27%,-19%,?,-62*,-6%,18µM*
COc1cc(O)c(C(CC(=O)N2CCN(c3ccccc3)CC2)c2ccc(N(C)C)cc2)c(OC)c1 (configuration not stated),-4%,3%,23µM*,-15,17%,-20%
Cc1c(Cl)cccc1NC(=O)c1cc2nc(-c3ccc4c(c3)OCO4)cc(C(F)(F)F)n2n1,.,.,-8%,.,.,-19%
COc1ccc(S(=O)(=O)NCC(=O)NCc2cc(=O)n(C)c(=O)n2C)cc1,13%,23%,3%,19,-4%,10%
Cc1cccc(NC(=O)C(c2ccccc2Cl)N2CCOCC2)c1 (configuration not stated),1%,-4%,-8%,0,0%,-26%
O=C(Nc1nnc(C2CC2)s1)C1Cc2ccccc2CN1C(=O)c1ccco1 (configuration not stated),6%,4%,?,47,-28%,-30%
O=C(N/N=C/C=C\c1ccccc1[N+](=O)[O-])c1ccncc1,18%,8%,?,-7,-2%,?
CC(C)N(C(C)C)S(=O)(=O)c1ccc(N2CCc3ccccc3C2)nc1,?,?,?,-106*,-3%,?
O=C(CSc1nnc(-c2ccc(O)cc2)o1)Nc1ccccc1Br,-1%,10%,-13%,-25,-2%,-25%
Cc1ccc(CC(=O)NCc2ccc(Cl)cc2)cc1,9.2µM*,21µM*,4.6µM*,33,?,3.7µM*
COc1ccc(C2(CNC(=O)c3cccc([N+](=O)[O-])c3)CCCCC2)cc1OC,-7%,-4%,16µM*,-7,1%,10µM*
CN(C)c1ccc(-c2ccnc3c2CC(C)(C(=O)NCCC(F)(F)F)O3)cc1 (configuration not stated),-13%,-23%,7.3µM*,-17,.,5.8µM*
CC(C)CNC(=O)C1(C)CCCCCN1C(=O)c1cc2ccccc2s1 (configuration not stated),?,1%,-21%,27,.,?
Cc1ccc2c(c1)nnn2C1CCN(C(=O)Nc2ccccc2C)CC1,15%,7%,0%,-57*,2%,5%
CCN1C(=O)[C@H]2[C@@H](c3ccc(-c4ccc(Cl)c(Cl)c4)cc3)N[C@@](CC(C)C)(C(=O)OC)[C@H]2C1=O,2%,2%,4.1µM*,0,5%,?
Cc1ccc(S(=O)(=O)NCc2ccccc2)cc1C(=O)N1CCCCCCC1,-6%,3%,-19%,0,-2%,?
N#Cc1cccc(NC(=O)N2CC[C@@]3(CCCN(C(=O)c4cnccn4)C3)C2)c1,.,.,?,.,.,-8%
CCCCCCCC(=O)NNC(=O)c1c(O)c2ccccc2n(CCC)c1=O,8%,5%,?,13,0%,23µM*
O=C(/C=C/c1ccccc1Cl)N1CCCN(C(=O)/C=C/c2ccccc2Cl)CC1,-8%,-7%,18µM*,-27,-4%,21µM*
CN(C)c1ccc(/C=C/c2nc3ccccc3s2)cc1Cl,.,.,5µM*,.,.,2.8µM*
CC(C)NC(=O)C1CCN(C(=O)c2cc3sccc3n2Cc2ccc(Cl)cc2)CC1,.,.,1.6µM*,.,.,1.5µM*
COc1ccc(-n2cc(CNCCCN3CCCC3=O)c(-c3ccccc3Cl)n2)cc1,6%,2%,16µM*,?,-5%,16µM*
CCOC(=O)C1(Cc2ccccc2)CCN(Cc2ccon2)CC1,-4%,3%,-26%,6,-4%,-23%
SMILES,HT1080 IDH1KD tx,HT1080-NT tox,DT40 TDP1 CPT,IL-1B inflam inh,uPA generation,TDP1 cell noCPT
CCOC(=O)c1sc(Nc2nc3c(OC)cccc3s2)cc1C,?,-23%,?,?,-2%,16µM*
Cc1nc(-n2nc(C)c(Cc3ccccc3Cl)c2C)sc1C(=O)N1CCCCC1C (configuration not stated),.,.,?,.,.,21µM*
CCc1cccc(NC(=O)CCS(=O)(=O)c2cc3c4c(c2)CCN4C(=O)CC3)c1,.,.,-1%,.,.,1%
O=C(Nc1ccc(F)cc1)N1CCCN(c2nccc(C(F)(F)F)n2)CC1,-4%,-20%,-28%,-26,-3%,?
O=C(NCc1cccnc1)OC1CC2CC1[C@H]1CCCCN1C2=O (some centres not stated),1%,-6%,13%,-9,.,-2%
CN1CCN(c2ccccc2NC(=O)c2ccc(N3CCCC3)c([N+](=O)[O-])c2)CC1,?,13µM*,?,-78*,-5%,?
NC(=O)c1ccccc1N=Cc1cccnc1,0%,-6%,?,17,4%,-18%
CCN1CCN(c2nc(Nc3cccc(C)c3)nc(N)c2[N+](=O)[O-])CC1,-21%,-15%,?,?,-10%,18µM*
CC(C)=CCC[C@H](C)C[C@@H]1Cc2[nH]c(=S)[nH]c(=O)c2[C@@H](c2ccc(F)cc2)O1,-26%,-22%,?,86,.,26µM*
COC(=O)[C@@]12C[C@@H](CC(=O)NCc3cccs3)C(=O)N(Cc3ccccc3)C1=CCC(C)(C)C2,-2%,-25%,?,0,.,?
Oc1ccc(Cl)c(CN2CCN(c3ncc(Cc4ccccc4)cn3)CC2)c1,?,?,?,2,.,18µM*
Cn1c(CSCCOc2ccccc2)n[nH]c1=S,26%,18%,-18%,16,2%,16µM*
COc1cccc(CNC(=O)CCn2c(=O)c3cccn3c3ccc(F)cc32)c1OC,.,.,?,.,.,23µM*
